HT1080NT lethal – qHTS for induction of synthetic lethality in tumor cells producing 2HG: qHTS for the HT-1080-NT fibrosarcoma cell line; HT-1080-NT fibrosarcoma viability, CellTiter-Glo ATP luminescence, 48 h; Potency, µM (highest dose often 46.1 µM), for the others: top-dose activity, negative = less viability, hits mostly cytotoxic; 1.6% of 360,000 active; AID 686970, 2013;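 further: NT is the 2HG producing partner of a matched IDH1 knockdown line; potency means the concentration at half of the fitted maximal effect; 0% = DMSO-treated cells and -100% = media-only wells without cells; nearly all actives have a fitted effect of over 55% in size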
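Luminescent CellTiter-Glo readout after 48 hours of compound exposure at 37 degrees C defined viability of HT-1080-NT cells. Activity was normalized to DMSO wells and cell-free media wells; concentration-response curves were fitted and assigned curve classes.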
DT40 TDP1 CPT – qHTS for Inhibitors of human tyrosyl-DNA phosphodiesterase 1 (TDP1): qHTS in cells in presence of CPT; AID 686979, 2013; chicken DT40 Tdp1-/-;hTDP1 cells + 20 nM CPT, ATP luminescence, 48 h; Potency, µM (top dose mostly 46.2 µM), for the others: at the top dose activity change, negative = growth inhibition, most hits filed as inhibitors; 12% of 420,000 active; further: potency means the concentration at half of the fitted maximal effect; nearly all actives have a fitted effect of over 55% in size
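Cell growth measured by CellTiter-Glo luminescence after a minimum 48 h, 37 C compound exposure with 20 nM CPT in Tdp1-knockout DT40 cells stably expressing hTDP1, seeded 400/well; qHTS titration format.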
IL1B secr inh – qHTS for Inhibitors of Inflammasome Signaling: IL-1-beta AlphaLISA Primary Screen | THP-1 LPS/ATP IL-1B secretion, AlphaLISA, 16 h; active compounds read low | activity change, % at 57.5 µM | 4.7% of 360,000 active | AID 743279, 2014; in the data active means activity change below about -50%; inconclusive means mostly about -30% to -49%
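THP-1 cells pretreated 1 hr with compounds (up to 57.5 uM final), then stimulated with LPS (250 ng/mL final) plus ATP (1.25 mM final); secreted IL-1B measured by AlphaLISA after 16 hr, decreased signal indicating inhibition.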
HT1080 IDH1KD tx – qHTS for induction of synthetic lethality in tumor cells producing 2HG: qHTS for the HT-1080-IDH1KD cell line; HT-1080 IDH1 knockdown viability, ATP luminescence, 48 h; Potency, µM (highest dose often 46.1 µM), inactives show top-dose activity, negative = toxicity, hits mostly cytotoxic; 2% of 360,000 active;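 further: potency means the concentration at half of the fitted maximal effect; 0% = DMSO wells and -100% = cell-free medium wells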
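Viability of IDH1-knockdown HT-1080 fibrosarcoma cells was assessed by CellTiter-Glo after 48 h at 37 °C with titrated compound; concentration-effect curves were classified by fit quality and response size.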
uPA surface inh – qHTS for Inhibitors of Cell Surface uPA Generation; cell surface uPA generation assay, qHTS; Potency, µM (series often up to 38.3 µM), without a hit: at the top dose activity change, negative = inhibition, usual class: inhibitors; 0.31% of 330,000 active; AID 540303, 2011; active means well fitted inhibition curve with a large enough effect; inconclusive means small, poorly fitted or top-dose-only effect; inactive means no such curve, though single readings can be large or run the other way; tested in mouse RAW 264.7 cells; further: potency means the concentration at half of the fitted maximal effect; nearly all actives have a fitted effect of over 55% in size
TDP1 cell noCPT – qHTS for Inhibitors of human tyrosyl-DNA phosphodiesterase 1 (TDP1): qHTS in cells in absence of CPT. DT40 Tdp1-/- hTDP1 cells, no CPT, ATP luminescence, 48 h. Potency, µM (series often up to 46.2 µM), inactives show at the highest dose activity change, negative = growth inhibition, hits mostly inhibitors. 15% of 420,000 active; further: potency means the concentration at half of the fitted maximal effect; nearly all actives have a fitted effect of over 55% in size
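Cells were dispensed at 400 per well, compounds added by pin tool, plates incubated ≥48 hr at 37 °C, then CellTiter-Glo added for 30 min at room temperature before luminescence reading. Line: DT40 Tdp1-/- complemented with hTDP1; camptothecin omitted.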
Active calls of the source: *; ? = inconclusive; / = no result given; [ ] = remark or other dose. Shown are actives, neighbours in structure and some others; about 19% of the full set was active somewhere. Unless noted, the call rests on the fitted dose curve; in most records, active means well fitted curve in the direction sought with a large enough effect; inconclusive means small, poorly fitted or top-dose-only effect, or another doubt; inactive means no such curve, though single readings can be large; an effect the other way counts as inactive or inconclusive. Unless noted, on the % scale 0 is the no-effect control and ±100 the full control effect.

SMILES	HT1080NT lethal	DT40 TDP1 CPT	IL1B secr inh	HT1080 IDH1KD tx	uPA surface inh	TDP1 cell noCPT
COc1cc(C=O)c(Br)cc1OCC(=O)NCCc1ccccc1	-23%	?	-13	?	1%	18µM*
Cc1cc(NC(=O)c2cc3n(n2)C(C(F)(F)F)CC(c2ccco2)N3)n(-c2ccccc2)n1 (stereo not drawn)	-22%	?	-13	-27%	8%	15µM*
C=CCOC(=O)COc1ccc2c3c(c(=O)oc2c1)CCCC3	1%	-7%	2	6%	/	2%
COC(=O)C1=CN(Cc2ccc(OC)cc2)C=C(C(=O)OC)C1c1ccsc1	-6%	21µM*	-28	-21%	7%	?
CCCS(=O)(=O)NCc1c(C)ncc2c1CCN(C(=O)c1cccc(C(F)(F)F)c1)C2	/	4%[9.04 µM]	/	/	/	-9%
Clc1ccc(Nc2nc(NCc3ccco3)nc3nccnc23)cc1	/	-3%	/	/	/	-9%
COC(=O)c1cc2cc(Cl)ccc2nc1SC	4%	10%	5	1%	-9%	-3%
COCCCNc1ncnc2c1nnn2C	/	?	/	/	/	-5%
COc1cccc(-c2nc(SCc3ccc(C)cc3)n3[nH]c(=O)cc3n2)c1	/	18µM*	/	/	/	16µM*
COc1ccc(CCn2c(-c3ccco3)nc3ccccc3c2=O)cc1OC	-14%	2.6µM*	-54*	?	4%	2.6µM*
CC(=O)N1CCN(c2cc(-c3ccccc3)nc3cc(-c4cccc(Cl)c4)nn23)CC1	4%	21µM*	3	1%	/	10µM*
Cc1ccc(S(=O)(=O)n2cnc3ccccc32)cc1	4%	17%	31	-5%	2%	0%
Cc1ccc(N2NC(=O)/C(=C\c3cc4c(cc3[N+](=O)[O-])OCO4)C2=O)cc1C	-14%	?	-105*	-1%	3%	?
O=C(c1cccc(F)c1)N1CCC2(CCN(Cc3ccccc3)CC2)CC1	/	-2%	/	/	/	-5%
COc1ccc(Cn2c(C(=O)O)c(CNCc3ccc(C)o3)c3ccc(OC)cc32)cc1	/	23µM*	/	/	/	-97%
CCOC(=O)Cc1csc(NC(=O)c2c(O)c3c(n(CC(C)C)c2=O)CCCC3)n1	?	21µM*	-1	11%	-6%	?
Cc1ccc(NC(=O)c2cn3c4c(ccc(Cl)c4c2=O)OC(C)C3)c(C)c1 (stereo not drawn)	/	-19%	/	/	/	-26%
Cc1sc(NC(=O)CSC2=NCCS2)nc1-c1ccccc1	14%	-23%	-97*	-1%	-6%	?
Fc1ccc(-c2csc3ncnc(Cl)c23)cc1	6%	?	-7	3%	-6%	?
COc1ccccc1Cc1c(-c2ccc(C)cc2)nc2ccc(Cl)cn12	-20%	?	-102*	-18%	/	0.46µM*
COc1ccc(OC)c(CC(=O)Nc2ccc3c(c2)c(=O)n(C)n3Cc2cccc(C(F)(F)F)c2)c1	-9%	29µM*	-15	-6%	/	?
COc1ccc(CCCNC(=O)C2Cc3c(-c4cccc(C(C)=O)c4)ccnc3O2)cc1 (stereo not drawn)	?	3.7µM*	0	?	/	4.6µM*
COC(=O)c1ccsc1NC(=O)CN1CCN(c2ncccn2)CC1	-4%	-26%	2	12%	1%	?
COCCn1c(SC(C)C(=O)Nc2ccc(N3CCOCC3)cc2)nnc1-c1ccncc1 (stereo not drawn)	5%	7%	7	0%	-5%	8%
COc1ccccc1NC(=O)COc1ccc(Br)cc1CNC1CCCC1	-21%	?	-86*	?	2%	?
SMILES	HT1080NT lethal	DT40 TDP1 CPT	IL1B secr inh	HT1080 IDH1KD tx	uPA surface inh	TDP1 cell noCPT
Cc1ccc(C)c(S(=O)(=O)N2CCCOC2CNC(=O)C(=O)NCc2ccc3c(c2)OCO3)c1 (stereo not drawn)	-2%	?	-4	-16%	0%	?
COc1ccc(S(=O)(=O)NCCc2csc3nc(-c4ccc(Cl)cc4)nn23)cc1C	/	16µM*	/	/	/	13µM*
O=C(O)CCCC(=O)N1CCN(C(c2ccccc2)c2ccccc2)CC1	15%	-21%	7	11%	-2%	-24%
C=CCc1ccccc1OCc1nc2ccccc2n1CC	/	?	/	/	/	23µM*
CC(=O)Nc1cccc(-c2ccnc3c2CC(C(=O)NCc2ccc(N4CCN(C)CC4)cc2)O3)c1 (stereo not drawn)	-5%	?	6	2%	/	?
CCOc1ccc(N(CC(=O)Nc2cc(Cl)ccc2C)S(C)(=O)=O)cc1	?	?	19	?	?	23µM*
COCCNC(=O)[C@H](C)[C@H]1C[C@]1(C)[C@H](NC(=O)OCc1ccccc1)c1ccccc1	5%	?	10	4%	0%	?
O=C(O)c1ccc(-c2sc(Nc3ccccc3)n[n+]2-c2ccccc2)cc1	-16%	-1%	92	-18%	16%	-5%
O=C(CCC(=O)c1cccs1)c1cccs1	1%	-7%	-2	0%	/	-3%
O=S(=O)(c1ccc(Cl)cc1)c1nc(-c2ccccc2Br)oc1N1CCOCC1	/	18µM*	/	/	/	23µM*
O=c1[nH]c(N/N=C\c2ccc(F)cc2)nc2ccccc12	-8%	?	0	0%	-4%	?
COCCNC(=O)C1(C)CCCN(C(=O)c2ccc(C(F)(F)F)cc2)C1 (stereo not drawn)	30%	0%	13	5%	/	?
COC(=O)c1sccc1S(=O)(=O)N(CC(=O)NCc1ccc(C)cc1)c1ccc(C)cc1	/	23µM*	/	/	/	?
COCCNC(=S)N(CCc1c(C)[nH]c2ccc(Cl)cc12)Cc1cccs1	21µM*	?	-92*	?	18%	?

Compound activity (PubChem BioAssay)
